Screening data as filed in PubChem.
This is a sample that favours compounds with a hit; in the whole collection about 2% have one here.
Exocytosis inh: blocks lytic granule exocytosis; TALL-104 LAMP-1 surface exposure, flow cytometry; cells stimulated with thapsigargin and PMA; 360,000 tested, 0.66% active; inhibition, % at 10 µM;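 active means inhibition above about 55%, limit read from the data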
TLR9-MyD88 inh: inhibitors of human TLR9-MyD88 binding; inhibition, % at 4.98 µM; CHO BLA complementation TLR9-MyD88, CCF4 FRET ratio; 340,000 tested, 0.21% active; AID 504734; Q9NR96+Q99836;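 active means inhibition above the mean over all tested compounds plus 3 SD, cut at about 21% in these data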;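 further: 0% = DMSO only wells and 100% = clavulanate BLA inhibitor control wells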
ABHD5-PLIN5 inh: ABHD5-PLIN5 protein interaction inhibition; Q00G26+Q8WTS1; Split G. princeps luciferase complementation, luminescence, 4 h; inhibition, % at 4 µM; 360,000 tested, 0.78% active; AID 602281;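 active means inhibition above the mean inhibition across every tested compound plus 3 SD, cut at about 22% in these data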;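 further: 0% = DMSO only wells and the 100% control is not disclosed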
TLR4-MyD88 BLA: TLR4-MyD88 interaction inhibition in cells; HeLa CL3-4 TLR4/MyD88 BLA complementation, FRET ratio; inhibition, % at 8.4 µM; 200,000 tested, 0.18% active; AID 861; in the data active means inhibition above about 25%;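 further: 0% = vehicle and 100% = reference inhibitor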
Target sequence (O00206 whole entry, looked up): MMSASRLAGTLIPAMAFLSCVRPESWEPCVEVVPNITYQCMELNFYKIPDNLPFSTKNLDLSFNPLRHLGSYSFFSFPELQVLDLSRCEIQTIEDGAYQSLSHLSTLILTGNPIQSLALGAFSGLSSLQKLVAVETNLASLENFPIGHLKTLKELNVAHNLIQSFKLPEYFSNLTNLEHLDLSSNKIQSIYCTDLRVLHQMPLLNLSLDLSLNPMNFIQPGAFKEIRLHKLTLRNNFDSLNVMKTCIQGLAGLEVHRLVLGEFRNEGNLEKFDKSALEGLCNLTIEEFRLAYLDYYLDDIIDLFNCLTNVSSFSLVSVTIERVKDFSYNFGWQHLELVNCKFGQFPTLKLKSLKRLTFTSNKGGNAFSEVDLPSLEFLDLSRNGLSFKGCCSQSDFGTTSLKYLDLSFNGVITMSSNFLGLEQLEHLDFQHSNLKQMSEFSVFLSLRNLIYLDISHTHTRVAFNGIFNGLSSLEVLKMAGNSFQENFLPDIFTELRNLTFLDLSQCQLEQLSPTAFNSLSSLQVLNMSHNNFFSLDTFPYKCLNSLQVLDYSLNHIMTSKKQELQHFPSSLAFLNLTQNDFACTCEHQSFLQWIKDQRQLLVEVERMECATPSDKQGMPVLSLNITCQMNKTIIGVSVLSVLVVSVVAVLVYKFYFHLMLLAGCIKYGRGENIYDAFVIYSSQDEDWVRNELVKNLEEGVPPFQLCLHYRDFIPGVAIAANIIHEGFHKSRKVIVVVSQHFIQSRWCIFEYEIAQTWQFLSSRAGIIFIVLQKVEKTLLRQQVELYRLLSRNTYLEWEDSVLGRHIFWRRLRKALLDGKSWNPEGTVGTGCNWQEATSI
Target sequence (Q99836 whole entry, looked up): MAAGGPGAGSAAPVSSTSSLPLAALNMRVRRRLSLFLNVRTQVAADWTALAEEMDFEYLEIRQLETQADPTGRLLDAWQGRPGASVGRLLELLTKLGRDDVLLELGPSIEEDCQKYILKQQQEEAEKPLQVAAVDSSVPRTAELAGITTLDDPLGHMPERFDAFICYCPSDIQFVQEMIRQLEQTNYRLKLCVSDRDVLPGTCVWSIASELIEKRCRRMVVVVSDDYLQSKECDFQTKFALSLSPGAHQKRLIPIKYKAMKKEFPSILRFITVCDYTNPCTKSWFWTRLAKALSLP
B2AR ag: agonists of human beta-2 adrenergic receptor inducing internalization | P07550 | Am2.2-beta2AR cells, FAP receptor internalization, flow cytometry | response, % (concentration not given with the values) | 340,000 tested, 0.43% active;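 active means response above a set limit, near 3 SD of response in nonfluorescent compounds, cut at about 42% in these data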
NOD2 RIPK2 PPI: blocks binding of human NOD2 to RIPK2; inhibition, % at 4.98 µM; AID 624267; CHO BLA complementation NOD2-RIPK2, CCF4 ratio; O43353; 360,000 tested, 0.38% active; in the data active means inhibition above about 21%;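 further: 0% = vehicle only and 100% = reference blocker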
An asterisk follows results filed as active.

What do the screens show for `COc1ccc(C2(C)NC(=O)N(CC(=O)c3cc(C)n(C4CC4)c3C)C2=O)cc1` (configuration not stated)?
Exocytosis inh: 2.6; TLR9-MyD88 inh: -11.0; ABHD5-PLIN5 inh: -2.3; B2AR ag: -0.4; NOD2 RIPK2 PPI: -4.2

What do the screens show for `CSC(SC)=C(C#N)C(=O)c1ccccc1`?
Exocytosis inh: 56.1*; TLR9-MyD88 inh: -10.0; ABHD5-PLIN5 inh: -3.8; B2AR ag: 70.3*; NOD2 RIPK2 PPI: 1.4

What do the screens show for `CC(C)C[C@@]12C(=O)N(c3cccc(F)c3)C(=O)N1[C@H](c1ccc(Br)cc1)[C@@H]1C(=O)N(C(C)(C)C)C(=O)[C@@H]12`?
Exocytosis inh: 76.7*; TLR9-MyD88 inh: -2.6; ABHD5-PLIN5 inh: -7.7; B2AR ag: -1.8; NOD2 RIPK2 PPI: 0.1

What do the screens show for `CCCCc1ccc(C2C3=C(CC(C)(C)CC3=O)NC3=C2C(=O)c2ccccc23)cc1` (configuration not stated)?
Exocytosis inh: 6.2; TLR9-MyD88 inh: -0.2; ABHD5-PLIN5 inh: 4.3; TLR4-MyD88 BLA: 10.7; B2AR ag: 24.6; NOD2 RIPK2 PPI: -6.3

How did O=C(c1cnc(Cc2c[nH]c3ccccc23)c(I)c1)N1CCOCC1 do in these assays?
Exocytosis inh: -1.5; ABHD5-PLIN5 inh: -5.4; NOD2 RIPK2 PPI: -0.9

Results for CSc1ccccc1C(=O)OCC(=O)NC1CC1 ?
Exocytosis inh: -6.4; TLR9-MyD88 inh: -8.6; ABHD5-PLIN5 inh: 1.4; NOD2 RIPK2 PPI: -11.6

How did C#CC(=O)N(c1cccc(OC)c1)C(C(=O)NC1CCCC1)c1cccs1 (configuration not stated) do in these assays?
Exocytosis inh: 9.5; TLR9-MyD88 inh: 5.7; ABHD5-PLIN5 inh: 22.9*; TLR4-MyD88 BLA: 17.8; B2AR ag: -253.8; NOD2 RIPK2 PPI: 10.4

Results for Cn1cnc([N+](=O)[O-])c1Oc1cccc2ccccc12 ?
Exocytosis inh: 15.6; TLR9-MyD88 inh: 2.1; ABHD5-PLIN5 inh: 12.7; TLR4-MyD88 BLA: -14.0; B2AR ag: 9.2; NOD2 RIPK2 PPI: -6.2

Results for CC(=O)Oc1cccc(/C=C2\Sc3ccccc3C2=O)c1 ?
Exocytosis inh: -8.6; TLR9-MyD88 inh: -10.1; ABHD5-PLIN5 inh: 22.0*; B2AR ag: 7.2; NOD2 RIPK2 PPI: -1.6

Results for CC(C)N1CCc2c(sc(NC(=O)c3cc(-c4cccs4)nc4ccccc34)c2C(N)=O)C1 ?
Exocytosis inh: 76.3*; TLR9-MyD88 inh: -9.4; ABHD5-PLIN5 inh: -2.5; TLR4-MyD88 BLA: 1.4; B2AR ag: -42.1; NOD2 RIPK2 PPI: 5.4

How did O=C1c2cccc3cccc(c23)C(=O)N1c1ccc2ncccc2c1 do in these assays?
Exocytosis inh: 5.0; TLR9-MyD88 inh: 2.6; ABHD5-PLIN5 inh: 2.9; TLR4-MyD88 BLA: -6.7; B2AR ag: 69.5*; NOD2 RIPK2 PPI: 5.6

Results for CC(NC(=O)OC(C)(C)C)C(=O)Oc1cc2oc(=O)cc(-c3ccccc3)c2cc1Cl (configuration not stated) ?
Exocytosis inh: 1.0; TLR9-MyD88 inh: 31.4*; ABHD5-PLIN5 inh: -4.0; TLR4-MyD88 BLA: 11.2; B2AR ag: 2.7; NOD2 RIPK2 PPI: 39.1*

How did Cc1ccccc1-n1c(=O)cc(N2CC(C)OC(C)C2)[nH]c1=O (configuration not stated) do in these assays?
Exocytosis inh: 1.2; TLR9-MyD88 inh: -4.4; ABHD5-PLIN5 inh: 22.7*; TLR4-MyD88 BLA: -2.5; B2AR ag: -6.1; NOD2 RIPK2 PPI: 3.2

How did COc1ccc(C2=Nc3ccccc3N(C(=O)c3cc(Cl)cc(Cl)c3)C2C(=O)NCc2ccccc2)cc1 (configuration not stated) do in these assays?
Exocytosis inh: -2.2; ABHD5-PLIN5 inh: -12.2; NOD2 RIPK2 PPI: 5.8

Results for CCC(=O)N(CCC(c1ccco1)C(C)C)Cc1ccccc1 (configuration not stated) ?
Exocytosis inh: 0.5; TLR9-MyD88 inh: -5.9; ABHD5-PLIN5 inh: -3.8; B2AR ag: -1.1; NOD2 RIPK2 PPI: -4.8

Results for CC(C)(C)c1ccc(/C=C(\c2nc3ccccc3[nH]2)S(=O)(=O)c2ccccc2)cc1 ?
Exocytosis inh: 11.3; TLR9-MyD88 inh: 2.1; ABHD5-PLIN5 inh: 42.7*; B2AR ag: 21.1; NOD2 RIPK2 PPI: 6.1

How did O=C(Nc1ccc2c(c1)OCO2)C(c1ccccc1)N1CCCCC1 (configuration not stated) do in these assays?
Exocytosis inh: 0.0; TLR9-MyD88 inh: -4.6; ABHD5-PLIN5 inh: -0.6; B2AR ag: 3.0; NOD2 RIPK2 PPI: 4.5

Results for CSC1=NSC2=NC(=O)/C(=C\c3ccc(OC(=O)c4ccco4)cc3)C(=N)N12 ?
Exocytosis inh: -13.4; TLR9-MyD88 inh: -3.0; ABHD5-PLIN5 inh: -9.9; B2AR ag: 43.3*; NOD2 RIPK2 PPI: 1.7

What do the screens show for `NC(c1csc(Nc2nncc3ccccc23)n1)C1CCCCC1` (configuration not stated)?
Exocytosis inh: 27.4; ABHD5-PLIN5 inh: 9.0; NOD2 RIPK2 PPI: 11.8

How did CC(C)C[C@@H](CN1CCCC1CN1C(=S)NC[C@@H]1Cc1ccc(O)cc1)N1C[C@H](Cc2ccc(O)cc2)N(CC2CCCCC2)C1=S (some centres not stated) do in these assays?
Exocytosis inh: 57.0*; TLR9-MyD88 inh: -3.4; ABHD5-PLIN5 inh: -10.1; B2AR ag: 26.9; NOD2 RIPK2 PPI: 2.2

How did CCC(=O)N1CCCC(C)(C(=O)NS(=O)(=O)c2ccccc2Cl)C1 (configuration not stated) do in these assays?
Exocytosis inh: 1.4; ABHD5-PLIN5 inh: 7.0; NOD2 RIPK2 PPI: 1.1

What do the screens show for `COc1ccccc1CNC(=O)/C=C/c1ccc(Br)o1`?
Exocytosis inh: 0.0; TLR9-MyD88 inh: 7.0; ABHD5-PLIN5 inh: 18.3; TLR4-MyD88 BLA: -7.7; B2AR ag: 70.8*; NOD2 RIPK2 PPI: -2.7

What do the screens show for `Nc1[nH]c(C(=O)c2ccccc2)c(-c2cccnc2)c1C(=O)NCCc1ccc(Cl)cc1Cl`?
Exocytosis inh: -5.1; ABHD5-PLIN5 inh: 1.8; NOD2 RIPK2 PPI: -12.8

What do the screens show for `CC(=O)Nc1cccc(C(=O)/C=C/c2cccs2)c1`?
Exocytosis inh: 3.5; TLR9-MyD88 inh: -1.0; ABHD5-PLIN5 inh: 22.4*; TLR4-MyD88 BLA: 2.7; B2AR ag: -0.7; NOD2 RIPK2 PPI: -6.4

What do the screens show for `C/C(=N\Nc1ncc(Cl)cc1Cl)c1ccccn1`?
Exocytosis inh: 98.4*; TLR9-MyD88 inh: 6.5; ABHD5-PLIN5 inh: -1.2; TLR4-MyD88 BLA: 20.8; B2AR ag: -267.2; NOD2 RIPK2 PPI: 2.6

Results for CCOC(=O)c1c[nH]c(=S)n(-c2ccccc2)c1=O ?
Exocytosis inh: -4.9; TLR9-MyD88 inh: -5.2; ABHD5-PLIN5 inh: -0.3; B2AR ag: -2.1; NOD2 RIPK2 PPI: -12.7

What do the screens show for `O=C(/C=C/c1ccc2c(c1)OCO2)NCCSCc1cccc(Cl)c1`?
Exocytosis inh: 1.7; TLR9-MyD88 inh: -4.0; ABHD5-PLIN5 inh: 4.4; TLR4-MyD88 BLA: -2.0; B2AR ag: 44.2*; NOD2 RIPK2 PPI: 5.0
